Screen size: about 340,000 compounds; about 12,000 (3.5%) were called active. A call without a number means that no potency is given here. Another 18% or so got no clear call; they are omitted. The sample holds actives, similar compounds and a random draw of the others, so the mix is not that of the screen. Unmarked numbers belong to inactive results. The call rests on the fitted dose curve; in most records, active means well fitted inhibition curve with a large enough effect; inconclusive means small, poorly fitted or top-dose-only effect, or another doubt; inactive means no such curve, though single readings can be large or run the other way.
Potency means the concentration at half of the fitted maximal effect.

This experiment is described as follows: qHTS Assay for Inhibitors of Hepatitis C Virus (HCV). The settings on record: Huh7.5.1 HCVcc-Cre infection, luciferase reporter, 44 h; series mostly up to 41.8 µM. The method, boiled down:
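Infectious HCVcc-Cre (~0.5 moi) was added to cells just after compound, with cells seeded 4 h earlier at 1,000 per well. Luciferase activity after 44 h culture reported infection; substrate was incubated 15 min at room temperature before reading.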
(In general: qHTS replaces the single test concentration by a dilution series.)
Take `CN(CC(=O)O)C(=O)c1ccccc1`: the Potency entry is “inactive”.
Same read-out and setting: in the case of `O=C(O)c1ccc([N+](=O)[O-])cc1Sc1ccsc1` it was “inactive”.
`CN(C(=O)c1cccc(NC(=O)Cc2ccc(NC(=O)C3CCN(C(=O)C4CCCCC4)CC3)cc2)c1)C1CCC1`: the activity change, negative = inhibition is -11.4% [at 8.37 µM].
On to `COc1cc(/C=C/C(=O)Nc2ccc(OC)c(S(=O)(=O)N3CCOCC3)c2)ccc1OCC#N`, for which the Potency was 7.08 µM (active).
Still for that read-out and setting: for `Cc1c(Cl)c([N+](=O)[O-])nn1Cc1ccc(C(=O)N/N=C\c2cc(Cl)ccc2O)o1` the value was 12.6 µM (active); for `CCCc1nnc(SCC(=O)Nc2ccc(C(=O)OCC)cc2)o1`, “inactive”; for `CN(CC(=O)Nc1ccc(F)cc1)CC(=O)N1CCCCC1`, “inactive”.
Turning to `COc1ccc2[nH]c3c(c2c1)CCN[C@H]3C`, the Potency entry was “inactive”.
Still for that read-out and setting: for `Cc1ccc(NC(=O)COC(=O)CN2CCCCCC2=O)c(C)c1` the value was “inactive”; for `Cc1cccc(NC(=O)c2cccnc2Cl)n1`, “inactive”; for `N#Cc1cccc(NC(=O)COC(=O)c2ccccc2C(=O)c2ccc(Cl)c([N+](=O)[O-])c2)c1`, 10 µM (active).
On the same count and under the same terms, in the case of `COc1ccc(C(CNC(=O)c2ccc(S(=O)(=O)Nc3ccccc3C)cc2)N2CCOCC2)cc1` (centres undefined) it was “inactive”.
Same read-out and setting: in the case of `O=C(NCCN1CCOCC1)c1cccc(S(=O)(=O)Nc2ccc(F)cc2)c1` it was “inactive”; in that of `CCCCOc1ccc(CON(C(C)=O)C(C)=O)cc1Cl`, “inactive”.
As for `O=C(c1ccc(S(=O)(=O)NCc2ccco2)cc1)N1CCN(c2ccccc2)CC1`, the Potency result is “inactive”.
Consider `O=C(c1ccc2nc(N3CCOCC3)sc2c1)N1CCN(c2ccc(Cl)cc2)CC1`, for which the Potency result is “inactive”.
As for `COc1ccc(C)cc1S(=O)(=O)NC1CCCCC1`, the Potency entry was “inactive”.
Same read-out and setting: for `COc1ccc2nc(NC(=O)NC3CCCCC3)sc2c1` the value was “inactive”.
Still for that read-out and setting: for `O=C(NCC(=O)N1CCCCCCC1)c1ccccc1Cl` the value was “inactive”; for `Cc1noc(C)c1NC(=O)Nc1cccc2c1O[C@H](CN(C)S(=O)(=O)c1c(C)noc1C)[C@@H](C)CN([C@H](C)CO)C2=O`, “inactive”.
Consider `Cc1ccc(C)c(S(=O)(=O)N(C)c2ccc(OC(=O)C3CCN(C(=O)c4ccc(F)cc4)CC3)cc2)c1`, for which the Potency result is “inactive”.
On the same count and under the same terms, for `CCN(CC)S(=O)(=O)c1ccc(Cl)c(NC(=O)c2ccncc2)c1` the value was “inactive”; for `CN1CCc2nc(SC(C(=O)O)c3ccccc3)c(C#N)c(-c3cccs3)c2C1` (centres undefined), 10 µM (active); for `CN1C(C(=O)NCC2CC2)CC2Cn3c(nc4ccccc43)C21` (centres undefined), “inactive”.
Still for that read-out and setting: for `CCN(CC(=O)Nc1ccc(OC)cc1)C(=O)c1ccc(=O)n(Cc2ccccc2)n1` the value was “inactive”; for `CCOC(=O)c1ccc(NC(=O)C2CC(=O)N(c3ccc4c(c3)OCCO4)C2)cc1` (centres undefined), “inactive”; for `Cc1oc2c(c1C(=O)N1CCOCC1)C(=O)c1ccccc1C2=O`, 5.62 µM (active).
Turning to `COc1ccc(CCNc2nc3ccc(C)cc3n3cnnc23)cc1OC`, the Potency result is “inactive”.
The same measure, in the same setting: in the case of `C/C(=N\Nc1ccccc1)c1cccs1` it was “inactive”.
Same read-out and setting: in the case of `O=C(NCC1CCCO1)c1cc2c([nH]c3ccccc32)c(-c2ccc(F)cc2)n1` (centres undefined) it was 1.58 µM (active); in that of `CCN1C(=O)/C(=C\N2CCN(c3cccc(Cl)c3)CC2)SC1=S`, “inactive”.
The same measure, in the same setting: in the case of `O=C(N/N=C/c1ccccn1)c1cccnc1` it was “inactive”; in that of `CC(=O)Cn1cnc2c(cnn2-c2ccccc2)c1=O`, “inactive”; in that of `CCc1nnc(NC(=O)C2CCN(C(=O)c3ccccc3C)CC2)s1`, “inactive”.
For the compound `CC1=CC(=Cc2sc3ccccc3[n+]2C)C=C(C)O1`, the Potency was 5.01 µM (active).
The same measure, in the same setting: in the case of `CCOC(=O)CCCNC(=O)CN1C(=O)NC(CCc2ccccc2)C1=O` (centres undefined) it was “inactive”; in that of `CC(Oc1ccc2c(-c3ccccc3)cc(=O)oc2c1)C(=O)NC(Cc1c[nH]c2ccccc12)C(=O)O` (centres undefined), “inactive”.
As for `O=C(CC(O)(C(F)(F)F)C(F)(F)F)Nc1ccc(Cl)c(Cl)c1`, the Potency is 5.01 µM (active).
Still for that read-out and setting: for `O=C(c1cccc(S(=O)(=O)N2CCCCCC2)c1)N1CCN(Cc2ccccc2)CC1` the value was “inactive”; for `NC(=O)c1ccc(NC(=O)COC(=O)c2ccc([N+](=O)[O-])cc2)cc1`, “inactive”.
Still for that read-out and setting: for `CCOC(=O)c1sc(=NC(=O)c2ccc(Br)cc2)n(C)c1C` the value was “inactive”; for `CN(c1ccc(C(=O)N2CCc3ccccc3C2)cc1)S(C)(=O)=O`, “inactive”; for `COc1ccccc1NC(=O)CSc1nnc(Cc2cccn2C)n1-c1ccc(F)cc1`, “inactive”.
On to `CN1CCC(N(C)C(=O)c2ccc(Cl)c(S(=O)(=O)Nc3ccc(Cl)cc3)c2)CC1`, for which the Potency result is “inactive”.
Still for that read-out and setting: in the case of `CCOc1ncccc1C(=O)Nc1ccc2c(c1)OCCO2` it was “inactive”.
The same measure, in the same setting: in the case of `Cc1ccc(S(=O)(=O)N2CCN(C(=O)COC(=O)/C=C/c3cccc(Cl)c3)CC2)c(C)c1` it was “inactive”; in that of `COc1cccc2sc(N(CCCN(C)C)C(=O)C(c3ccccc3)c3ccccc3)nc12`, 12.6 µM (active).
Still for that read-out and setting: for `CCN(C(=O)CSc1ncnc2c1cnn2-c1ccccc1)C1CCS(=O)(=O)C1` (centres undefined) the value was “inactive”.
As to `CC(NC(=O)c1ccccc1)C(=O)OCC(=O)Nc1cccc(S(=O)(=O)N2CCCC2)c1` (centres undefined), the Potency entry is “inactive”.
Same read-out and setting: in the case of `Cc1noc(C)c1COc1ccc(C(=O)NCCOc2ccccc2)cc1` it was “inactive”.
Same read-out and setting: in the case of `COC(=O)c1nc(NC(=O)c2ccc(C(C)(C)C)cc2)n[nH]1` it was “inactive”.
The same measure, in the same setting: in the case of `COc1cccc(N(CC(=O)Nc2cccc(N(C)S(C)(=O)=O)c2)S(C)(=O)=O)c1` it was “inactive”.
Consider `COc1ccc(C(=NN)c2ccc(OC)cc2)cc1`, for which the Potency result is “inactive”.
On to `N#C/C(=C(/O)Cc1cccc2ccccc12)c1nc2ccccc2s1`, for which the Potency entry was “inactive”.
Still for that read-out and setting: for `CC(=O)c1ccc(S(=O)(=O)Nc2ccc(-c3ccc4nncn4n3)cc2)cc1` the value was “inactive”; for `C=CCCC(=O)Nc1nc(C)c(-c2csc(Nc3ccc(Cl)cc3)n2)s1`, 11.2 µM (active); for `CC(=O)Nc1ccc(NC(=O)CS(=O)(=O)c2cn(CC(=O)N3CCCCC3)c3ccccc23)cc1`, “inactive”.
Same read-out and setting: for `Cc1csc(=O)n1CC(=O)Nc1ccc(S(C)(=O)=O)cc1` the value was “inactive”; for `Cc1cc(C(=O)N/N=C\C(Br)=C\c2ccccc2)c(C)o1`, “inactive”; for `CC(C)(c1ccccc1)c1ccc(OCCN)cc1`, “inactive”.
On the same count and under the same terms, for `COc1ccc(Cl)cc1C(=O)OCC(=O)NCc1cccs1` the value was “inactive”; for `CCOC(=O)c1sc(=S)n2c1[nH]c(=O)c1ccc(C(=O)OC)cc12`, “inactive”; for `Cc1cc2oc3ccc(NCCC4CCCN4C)cc3c(=O)c2cc1C` (centres undefined), 14.1 µM (active).
Turning to `Cc1cccc(N2O[C@H]3C=CC2CCCC3)n1`, the Potency was 25.1 µM (active).
On the same count and under the same terms, in the case of `CCOC(=O)/C(=N\Nc1ccccc1[N+](=O)[O-])c1csc(Nc2ccccc2)n1` it was 5.01 µM (active).
On the same count and under the same terms, for `CC[C@]12c3[nH]c4ccc(Cl)cc4c3CCN1C(=O)[C@@H](CC(=O)NCCCOC)C[C@@H]2C(=O)N1CCN(C(=O)c2ccco2)CC1` the value was “inactive”; for `CCCN(CC(=O)Nc1ccccc1C)C(=O)c1ccc(OCC(=O)N2CCOCC2)c(OCC)c1`, “inactive”.
On the same count and under the same terms, in the case of `NC(=O)NC(CC(=O)NNC(=O)c1ccccn1)c1ccc(Cl)cc1` (centres undefined) it was “inactive”.
For the compound `Cc1ccc2c(c1)C1CN(C)CCC1N2C(=O)c1ccccc1NS(=O)(=O)c1ccc(F)cc1C` (centres undefined), the Potency entry was “inactive”.
Still for that read-out and setting: in the case of `O=C(Nc1ccc2sc3ccccc3c(=O)c2c1)c1ccccc1Cl` it was 3.55 µM (active).
Still for that read-out and setting: for `Cc1sc2nc(CSCC(=O)NC3CCCCC3)[nH]c(=O)c2c1C` the value was “inactive”; for `CCC(=O)Nc1ccc(C(=O)N2CCN(C(=O)c3ccco3)CC2)cc1`, “inactive”.
With `COc1ccc2nc(Nc3nc4ccc(NC(C)=O)cc4s3)sc2c1`, the Potency is 12.6 µM (active).
Same read-out and setting: for `O=C(COC(=O)CSc1ccccc1)Nc1ccc(F)cc1F` the value was “inactive”; for `CCOC(=O)c1ccc(NC(=O)CCn2c(=O)oc3ccccc32)cc1`, “inactive”; for `CCC(C)N(C(=O)CSc1ncnc2c1cnn2-c1ccccc1)C1CCS(=O)(=O)C1` (centres undefined), 14.1 µM (active).
On the same count and under the same terms, for `O=C(COC(=O)CNS(=O)(=O)c1ccc(F)c(F)c1F)NC1CCCC1` the value was “inactive”; for `CC(C)(C)OC(=O)C[C@@H]1C/C=C\C[C@@H](CC(=O)N[C@@H](CO)Cc2ccccc2)C(=O)N2CCC[C@H]2COC1=O`, “inactive”; for `Cc1cc(NC(=O)CSc2nnnn2-c2ccc(F)cc2)no1`, “inactive”.
Same read-out and setting: in the case of `COc1ccc(C(=O)COC(=O)C(O)c2ccccc2)c(OC)c1` (centres undefined) it was “inactive”.
In the case of `O=C(NCC1CCCO1)c1ccc(S(=O)(=O)Nc2ccc(F)cc2)cc1` (centres undefined), the Potency entry is “inactive”.
For the compound `COc1cc2ccccc2cc1C(=O)N(CCN(C)C)c1nc2c(F)cccc2s1`, the Potency is 14.1 µM (active).
For the compound `CCOc1ccc(CNC(=O)C2CCCN(c3nnc(C)c4c(C)n(-c5ccccc5)nc34)C2)cc1` (centres undefined), the Potency entry is “inactive”.
The same measure, in the same setting: in the case of `CN(CC(=O)Nc1cccc(F)c1)C(=O)CC1CCCC1` it was “inactive”; in that of `Cc1ccccc1-n1c(SCC(=O)NCc2cccs2)nnc1-c1ccncc1`, “inactive”; in that of `C[C@@H]1C[C@@H]2O[C@H]2/C=C\C=C\C(=O)Cc2c(Cl)c(O)cc(O)c2C(=O)O1`, 3.16 µM (active).
With `CC(C)N(Cc1nnc(-c2ccc(Cl)cc2)o1)C(=O)C1=COCCO1`, the activity change, negative = inhibition was -0.237% [at 8.37 µM].
For `COC(=O)c1sc(NC(=O)c2ccc(OC)cc2OC)nc1C`, the Potency result is “inactive”.
On the same count and under the same terms, for `CCCCNCCS(=O)(=O)NCc1ccccc1` the value was “inactive”; for `CNC(=O)c1cccc2nc3ccccc3nc12`, 11.2 µM (active).
The same measure, in the same setting: for `CCOc1cc(/C=N/NC(=O)c2cc(-c3ccccc3)nc3ccccc23)ccc1O` the value was “inactive”; for `Cn1c(N)c(C(=O)COC(=O)c2cccc(S(=O)(=O)N3CCOCC3)c2)c(=O)n(C)c1=O`, “inactive”.
Still for that read-out and setting: for `COCC(=O)N1CCc2ccc(NC(=O)c3ccccc3Cl)cc2C1` the value was “inactive”; for `CCCCCCC(=O)Nc1nc(C)c(-c2csc(Nc3cc(Cl)ccc3OC)n2)s1`, “inactive”; for `CCOC(=O)CCC(NC(=O)c1ccc(CNc2nc3cc(C(F)(F)F)ccc3nc2C(=O)OCC)cc1)C(=O)OCC` (centres undefined), “inactive”.
Consider `CN1CCC(N(C)S(=O)(=O)c2ccc(NC(=O)c3cccc(C#N)c3)cc2)CC1`, for which the Potency entry was “inactive”.
On the same count and under the same terms, in the case of `COc1ccccc1C(=O)c1ccccc1C(=O)c1ccccc1` it was “inactive”; in that of `O=C(O)c1cc(S(=O)(=O)Nc2ccc3cn[nH]c3c2)ccc1Br`, “inactive”.
Same read-out and setting: for `O=C(COC(=O)c1ccc(F)cc1)NCC1COc2ccccc2O1` (centres undefined) the value was “inactive”.

For the origin of these results see PubChem BioAssay AID651820 (National Center for Advancing Translational Sciences (NCATS), 2012).
